Autofluor counter = counter-screen for toxin protease inhibitors: compound fluorescence. fluorescence intensity (no concentration beside the values). actives 3.1% (n = 360,000). compound autofluorescence counterscreen, microsphere flow cytometry; hits give high values; in the data active = fluorescence intensity above about 16000; inconclusive = no clear call, values can overlap the other calls
BoNT F protease = BoNT/F light chain protease inhibitors, primary screen, biochemical, flow cytometry, MLPCN library; Botulinum neurotoxin type F light chain protease (Clostridium botulinum); Multiplex microsphere protease cleavage assay; inhibition, % at 10 µM; actives 0.22% (n = 360,000); AID 588497, 2011; in the data active = inhibition above about 35%, passing the limit was not always enough; inconclusive = no clear call, values can overlap the other calls; note: plate controls were buffer without enzyme for full effect and enzyme alone for no effect
Vc quorum ag = inducers of Vibrio cholerae quorum light production without autoinducers, primary screen, BH1578 luxS cqsA deficient, single point; AID 588436, 2011; V. cholerae BH1578 lux reporter, luminescence, 6 h; actives 0.16% (n = 350,000); activation, % at 18.7 µM; in the data active = activation mostly above about 9.7%, no sharp cut-off; inconclusive = no clear call, values can overlap the other calls; inactive = mostly below about 3.7%
BJeLR lethal = MLPCN primary cell-based screen for lethality selective to Ras in HRASV12 cells; BJeLR (HRASV12) viability, CellTiter-Glo ATP luminescence, 48 h; inhibition, % (concentration not given with the values); actives 0.17% (n = 300,000); AID 1554, 2009; in the data active = inhibition above about 50%; inconclusive = no clear call, values can overlap the other calls
BoNT-A LC inh2 = BoNT/A light chain protease inhibitors, primary screen, biochemical, flow cytometry, MLPCN library; actives 0.17% (n = 360,000); inhibition, % at 10 µM; multiplex microsphere protease substrate cleavage; Botulinum neurotoxin type A light chain protease (Clostridium botulinum A str. ATCC 3502); note: plate controls were buffer without enzyme for full effect and enzyme alone for no effect
Anthrax LF prot = Bacillus anthracis LF protease inhibitors, primary screen, biochemical, multiplex microsphere, MLPCN library. AID 588501, 2011. inhibition, % at 10 µM. multiplex microsphere protease cleavage assay. actives 0.12% (n = 360,000). Lethal factor (Bacillus anthracis), P15917; note: plate controls were buffer without enzyme for full effect and enzyme alone for no effect
* marks the source's active call; other numbers are inactive results; i = inactive; ? = inconclusive; . = no result shown. In the library only some 3.7% were active in any assay of this set; here they are far more common. Cut-off read from the data, not from the text of the source, unless noted: active = inhibition above about 30%; inconclusive = no clear call, values can overlap the other calls; inactive = below that.

SMILES | Autofluor counter | BoNT F protease | Vc quorum ag | BJeLR lethal | BoNT-A LC inh2 | Anthrax LF prot
CC1(C)OC(=O)C2=C(C[C@@H](C3CCCCC3)O[C@@H]2c2ccc(F)cc2)O1 | 6282 | 2 | . | . | -1 | -1
c1ccc(Cn2c(Cn3c(-c4cnccn4)nc4ccccc43)nc3ccccc32)cc1 | 4450 | 0 | . | . | -1 | -12
Cc1ccc(S(=O)(=O)N2CCCN(S(=O)(=O)c3ccc(C)c(C)c3)CC2)cc1C | 16751* | -3 | i | 5 | -2 | -7
N#Cc1sc2nc(-c3cccs3)cc(-c3ccc(Cl)cc3)c2c1N | 16199* | 2 | 0 | -1 | ? | 12
O=[N+]([O-])c1ccc(CSc2ccc(S(=O)(=O)N3CCOCC3)cn2)cc1 | ? | ? | i | . | 1 | -3
CC1CN(S(=O)(=O)c2ccc(C(=O)NCCCn3ccnc3)cc2)CC(C)O1 (stereo not drawn) | 4706 | -11 | 0 | 71* | 1 | -8
O=C(N/N=C/c1cccs1)c1cc(-c2ccncc2)nc2ccccc12 | 2135 | 2 | 0 | 56* | 0 | 0
COc1ccc(CNS(=O)(=O)c2ccc(OC)cc2)cc1 | 2583 | -18 | -1 | -10 | -1 | -3
CCOC(=O)[C@]12CCCC=C1N(Cc1ccco1)C(=O)[C@H](CC(=O)NCc1ccccc1)C2 | 5215 | -1 | . | . | 0 | 4
O=C(NCCCN1CCc2ccccc2C1)Nc1ccc(Cl)cc1 | 22133* | -6 | 0 | 4 | -4 | -1
CN(C)CCCn1c(-c2ccccc2)nc(=S)c2c1CCCC2 | 19594* | -32 | -3 | -8 | ? | -14
CC(C)C1=C2OC(N)=C(C#N)C(C#N)=C2C(C)CC1 (stereo not drawn) | 22045* | -7 | i | -11 | -5 | 0
COc1ccc(N2C(=O)CC(N3CCN(c4ccc(S(C)(=O)=O)cc4)CC3)C2=O)cc1 (stereo not drawn) | 18815* | -1 | 2 | -3 | 2 | -1
N=c1c2c(-c3ccccc3)c(-c3ccccc3)n(Cc3ccco3)c2ncn1Cc1ccccc1 | 4453 | 8 | 5 | 3 | 0 | 5
CCOCCCNC(=O)c1c[nH]c2ccc(C)cc2c1=O | 22538* | -1 | i | 8 | -1 | 0
O=C(Nc1nc2ccccc2s1)c1ccc2sc([C@H]3C[C@H](O)[C@@H](CO)O3)nc2c1 | 2960 | -2 | -1 | . | 0 | -6
CCOC(=O)c1c(NC(C)=O)sc2c1CCC(C=NCCCN(CC)CC)=C2Sc1ccccc1 | 4169 | -24 | 20* | -11 | 68* | 31*
CCn1c(CN2CCC(C)CC2)nc2cc(S(=O)(=O)N3CCCCC3)ccc21 | 3856 | 7 | i | . | 0 | -2
O=C(O)CCNC(=O)CCCn1nnc2ccccc2c1=O | 20247* | -95 | 0 | 5 | -19 | -11
CC1=NC(Nc2nc(C)c3ccccc3n2)=NC(C)(C)C1 | 24864* | -8 | -2 | 11 | 2 | 5
Cc1cc(C)nc(SCC(=O)c2c(N)n(C)c(=O)n(C)c2=O)n1 | 23309* | 0 | i | 0 | ? | 2
C/C=C/c1cccc(-c2nc(C(=O)NC3CCC3)cc3c2[C@H](CCO)N(S(=O)C(C)(C)C)C3)c1 (stereo partly drawn) | 4595 | 0 | . | . | 0 | -16
CN(Cc1ccc(Cl)c(Cl)c1)C(c1cc2ccccc2o1)c1nnnn1C(C)(C)C (stereo not drawn) | 5909 | -5 | . | . | 0 | -6
Cc1cccc(CSCc2ccc(C(=O)NC(C)C)o2)c1 | 3559 | 10 | -1 | -3 | 3 | -2
Cc1cc(NC(=O)CSc2nc3sc4c(c3c(=O)n2C)CCCC4)no1 | 17695* | -4 | 0 | -14 | -5 | 1
SMILES | Autofluor counter | BoNT F protease | Vc quorum ag | BJeLR lethal | BoNT-A LC inh2 | Anthrax LF prot
O=c1[nH]c(CSc2nnc(-c3ccccc3)n2C2CCCCC2)nc2ccccc12 | 22043* | 3 | 3 | -10 | 3 | 0
COc1ccc(-c2ccc(C(=O)Nc3ccc(OC)nc3)c3occc23)c(C)c1 | 3467 | -7 | -6 | . | 0 | -6
Cc1ccc(NC(=O)Cc2nnc(SCC(=O)Nc3ccccc3)n2C)cc1 | 8363 | -9 | i | -20 | 0 | -2
COc1cc(-c2cc(NC=O)c3ncc(-c4ccc(C(C)=O)cc4)n3c2)ccc1O | 3095 | -13 | i | . | 0 | -3
O=C(NCc1cccs1)c1ccccc1[N+](=O)[O-] | 2552 | -6 | 0 | -7 | 0 | 0
Cc1cc(C(=O)Nc2cccnc2)cs1 | 23010* | 1 | 0 | -6 | 2 | 2
CC1CN(C2CCN(S(=O)(=O)Cc3ccccc3)CC2)CC(C)O1 (stereo not drawn) | 22746* | 2 | -18 | 0 | 0 | -2
Cc1csc2ncc(C(=O)N3CCCc4ccccc43)c(=O)n12 | 5816 | 0 | i | 1 | 0 | -6
CCn1c(SCC(=O)Nc2cc(C)on2)nnc1-c1cccnc1 | 20847* | -2 | -1 | -15 | -1 | -2
COc1cc(NC(=O)c2ccco2)c(OC)cc1NC(=O)CSc1nnc(-c2cccs2)n1C | 22652* | -1 | -4 | -6 | 0 | -2
COc1ccc(-c2ccc(C3C(C#N)=C(N)Oc4n[nH]c(C)c43)o2)cc1 (stereo not drawn) | 21391* | -4 | i | 1 | ? | -1
CCN(CC)C(=O)c1cccc(-c2csc(C(NC(C)=O)c3cccc(OC)c3)n2)c1 (stereo not drawn) | 3883 | -2 | i | . | 0 | -3
CCCCCCCCN1C(=O)[C@H](CC(=O)NCc2ccc(OC)c(OC)c2)C[C@@]2(C(=O)OC)CCCCC=C12 | 5956 | -2 | . | . | 1 | -5
Cc1ccc(C(=O)Nc2nnc(C3CCCCC3)s2)o1 | 23882* | -4 | 0 | 16 | -1 | -4
COc1ccc(N(CC(=O)Nc2cccc(C)c2C)S(=O)(=O)c2c(C)n[nH]c2C)cc1 | 20057* | -1 | -2 | -6 | ? | -1
Cc1nc(NC(=O)c2ccc(Br)s2)sc1C(=O)N(C)C | 16535* | -2 | 1 | -18 | ? | 1
Cc1nc(=O)c(-c2ccccc2)c(C)n1-c1ccc(S(N)(=O)=O)cc1 | 2396 | 2 | -1 | 8 | 0 | -2
Cc1cc(=O)[nH]c(SC/C=C/c2ccccc2)n1 | 17675* | -8 | i | -2 | -7 | -5
CC(=O)c1c(C)[nH]c(C(=O)N2CCN(c3ccc(F)cc3)CC2)c1C | 23763* | -5 | 0 | 4 | -4 | -3
CCOC(=O)C1(C)CCCN(C(=O)c2cccc(C#N)c2)C1 (stereo not drawn) | 3785 | 2 | 0 | . | 0 | -6
COc1cccc(N2C(=O)C(c3ccccc3)=C(c3nc4ccccc4s3)C2NC(C)=O)c1 (stereo not drawn) | 21453* | 3 | -4 | -7 | ? | 0
CCC(=O)N1Cc2cc(C(=O)Nc3nccs3)nc(-c3cccc(-c4ccccc4OC)c3)c2[C@H]1CCO | 5727 | -12 | . | . | 0 | 2
CC(c1ccccc1)N1CNc2c(c(=O)n(C)c(=O)n2C)C1 (stereo not drawn) | 3160 | -5 | . | 14 | 0 | -1
